Results filed as inconclusive are left out. A call without a number means that no potency is given here. Active and inactive are the calls of the source. Calls follow the shape of the dose curve; as a rule, active = well fitted inhibition curve with a large enough effect; inconclusive = small, poorly fitted or top-dose-only effect; inactive = flat fitted curve, though single readings scatter. Bridge positions count the residues as written; N and C are the ends. Square brackets hold non-standard residues; d marks the D form. Peptide text beside a SMILES is read from it. * marks the point of attachment. Ileψ(thiazoline)Cys = CC[C@H](C)[C@H](N)C1=N[C@H](C(=O)*)CS1; d(aIle) = CC[C@H](C)[C@@H](N)C(=O)O; dOrn = NCCC[C@@H](N)C(=O)O
Test system: CP247
Test: qHTS profiling for inhibitors of Plasmodium falciparum proliferation (AID 504749); also: nearly all actives have a fitted effect of over 60% in size
Settings: P. falciparum in erythrocytes, SYBR Green DNA, 72 h; series mostly up to 12.8 µM
Method in brief: (§1)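 P. falciparum-infected erythrocytes (0.3% parasitemia, 2.5% hematocrit final) were exposed to compounds for 72 h at 37 C in 5% CO2, then lysed with SYBR Green buffer overnight at room temperature; parasite DNA fluorescence was normalized to artemisinin and DMSO controls.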
Potency is read from the fitted curve at half-maximal effect.

How did the Potency turn out when `C[C@@H]1C[C@H]2[C@@H]3C[C@H](F)C4=CC(=O)C=C[C@@]4(C)[C@]3(F)[C@H](O)C[C@]2(C)[C@@]1(O)C(=O)CO` was run?
Its Potency is “inactive”.

Which Potency does the source give for `C[C@H](O)Cn1cnc2c1c(=O)n(C)c(=O)n2C` here?
Its Potency is “inactive”.

`CCCCC[C@H](O)/C=C\[C@@H]1[C@H](O)CC(=O)[C@@H]1CCCCCCC(=O)O` was tested. Which Potency did it give?
Its Potency is “inactive”.

`CC(=C(CCOP(=O)(O)O)SC(=O)c1ccccc1)N(C=O)Cc1cnc(C)nc1N` was tested. Which Potency did it give?
Its Potency is “inactive”.

`NC[C@@H]1O[C@@H](O[C@H]2[C@H](O)[C@H](O[C@@H]3O[C@H](CO)[C@@H](O)[C@H](N)[C@@H]3O)[C@@H](N)C[C@H]2N)[C@H](N)C[C@@H]1O` was tested. Which Potency did it give?
The Potency was “inactive”.

How did the Potency turn out when `CCc1c(C)[nH]c2c1C(=O)[C@H](CN1CCOCC1)CC2` was run?
The Potency was “inactive”.

With `C=C1c2c(Cl)ccc(O)c2C(O)=C2C(=O)[C@@]3(O)C(O)=C(C(N)=O)C(=O)[C@@H](N(C)C)[C@@H]3[C@@H](O)[C@H]12` as the molecule, how does the Potency read?
The Potency was “inactive”.

Which Potency does the source give for `CC[C@H](C)[C@H](N)C1=N[C@H](C(=O)N[C@@H](CC(C)C)C(=O)N[C@@H](CCC(=O)O)C(=O)N[C@@H](C(=O)N[C@H]2CCCCNC(=O)[C@@H](CC(N)=O)NC(=O)[C@@H](CC(=O)O)NC(=O)[C@@H](Cc3cnc[nH]3)NC(=O)[C@@H](Cc3ccccc3)NC(=O)[C@@H]([C@@H](C)CC)NC(=O)[C@@H](CCCN)NC2=O)[C@@H](C)CC)CS1` ({Ileψ(thiazoline)Cys}-LE[d(aIle)]K[dOrn][d(aIle)][dF][dH][dD][dN]; lactam 4-C) here?
The Potency was “inactive”.

With `O=C(N/N=C\c1ccc([N+](=O)[O-])o1)c1ccc(O)cc1` as the molecule, how does the Potency read?
The Potency was 2820 nM (active).

`CCOC(=O)O[C@@H](C)OC(=O)[C@@H]1N2C(=O)[C@@H](NC(=O)[C@@H](N)c3ccccc3)[C@H]2SC1(C)C` was tested. Which Potency did it give?
Its Potency is “inactive”.

Which Potency does the source give for `Cc1ccsc1/C=C\C1=NCCCN1C` here?
Its Potency is “inactive”.

For `O=C(O)COCCN1CCN([C@@H](c2ccccc2)c2ccc(Cl)cc2)CC1`, which Potency is on record?
Its Potency is “inactive”.

How did the Potency turn out when `C#C[C@]1(O)CC[C@@H]2[C@H]3CCC4=CCCC[C@@H]4[C@@H]3CC[C@@]21C` was run?
The Potency was “inactive”.

How did the Potency turn out when `CC1(C)[C@@H](OC(=O)CCC(=O)O)CC[C@@]2(C)[C@H]1CC[C@@]1(C)[C@H]2C(=O)C=C2[C@H]3C[C@](C)(C(=O)O)CC[C@]3(C)CC[C@@]21C` was run?
The Potency was “inactive”.

How did the Potency turn out when `C[C@H](CCC(=O)O)[C@H]1CC[C@@H]2[C@@H]3[C@@H](O)C[C@H]4C[C@@H](O)CC[C@@]4(C)[C@H]3CC[C@@]21C` was run?
Its Potency is “inactive”.

Test system: CP250
Test: as above
Settings: P. falciparum in erythrocytes, SYBR Green DNA, 72 h; series mostly up to 12.8 µM
Method in brief: as §1

For `C[C@@H]1C[C@H]2[C@@H]3C[C@H](F)C4=CC(=O)C=C[C@@]4(C)[C@]3(F)[C@H](O)C[C@]2(C)[C@@]1(O)C(=O)CO`, which Potency is on record?
The Potency was “inactive”.

`C[C@H](O)Cn1cnc2c1c(=O)n(C)c(=O)n2C` was tested. Which Potency did it give?
Its Potency is “inactive”.

How did the Potency turn out when `CCCCC[C@H](O)/C=C\[C@@H]1[C@H](O)CC(=O)[C@@H]1CCCCCCC(=O)O` was run?
The Potency was “inactive”.

Which Potency does the source give for `CC(=C(CCOP(=O)(O)O)SC(=O)c1ccccc1)N(C=O)Cc1cnc(C)nc1N` here?
Its Potency is “inactive”.

For `NC[C@@H]1O[C@@H](O[C@H]2[C@H](O)[C@H](O[C@@H]3O[C@H](CO)[C@@H](O)[C@H](N)[C@@H]3O)[C@@H](N)C[C@H]2N)[C@H](N)C[C@@H]1O`, which Potency is on record?
Its Potency is “inactive”.

How did the Potency turn out when `CCc1c(C)[nH]c2c1C(=O)[C@H](CN1CCOCC1)CC2` was run?
Its Potency is “inactive”.

How did the Potency turn out when `C=C1c2c(Cl)ccc(O)c2C(O)=C2C(=O)[C@@]3(O)C(O)=C(C(N)=O)C(=O)[C@@H](N(C)C)[C@@H]3[C@@H](O)[C@H]12` was run?
Its Potency is “inactive”.

`CC[C@H](C)[C@H](N)C1=N[C@H](C(=O)N[C@@H](CC(C)C)C(=O)N[C@@H](CCC(=O)O)C(=O)N[C@@H](C(=O)N[C@H]2CCCCNC(=O)[C@@H](CC(N)=O)NC(=O)[C@@H](CC(=O)O)NC(=O)[C@@H](Cc3cnc[nH]3)NC(=O)[C@@H](Cc3ccccc3)NC(=O)[C@@H]([C@@H](C)CC)NC(=O)[C@@H](CCCN)NC2=O)[C@@H](C)CC)CS1` ({Ileψ(thiazoline)Cys}-LE[d(aIle)]K[dOrn][d(aIle)][dF][dH][dD][dN]; lactam 4-C) was tested. Which Potency did it give?
The Potency was “inactive”.

How did the Potency turn out when `O=C(N/N=C\c1ccc([N+](=O)[O-])o1)c1ccc(O)cc1` was run?
Its Potency is 3160 nM (active).

How did the Potency turn out when `CCOC(=O)O[C@@H](C)OC(=O)[C@@H]1N2C(=O)[C@@H](NC(=O)[C@@H](N)c3ccccc3)[C@H]2SC1(C)C` was run?
The Potency was “inactive”.

With `Cc1ccsc1/C=C\C1=NCCCN1C` as the molecule, how does the Potency read?
Its Potency is “inactive”.

With `O=C(O)COCCN1CCN([C@@H](c2ccccc2)c2ccc(Cl)cc2)CC1` as the molecule, how does the Potency read?
The Potency was “inactive”.

Which Potency does the source give for `C#C[C@]1(O)CC[C@@H]2[C@H]3CCC4=CCCC[C@@H]4[C@@H]3CC[C@@]21C` here?
The Potency was “inactive”.

How did the Potency turn out when `CC1(C)[C@@H](OC(=O)CCC(=O)O)CC[C@@]2(C)[C@H]1CC[C@@]1(C)[C@H]2C(=O)C=C2[C@H]3C[C@](C)(C(=O)O)CC[C@]3(C)CC[C@@]21C` was run?
Its Potency is “inactive”.

For `C[C@H](CCC(=O)O)[C@H]1CC[C@@H]2[C@@H]3[C@@H](O)C[C@H]4C[C@@H](O)CC[C@@]4(C)[C@H]3CC[C@@]21C`, which Potency is on record?
The Potency was “inactive”.

With `CN1CCO[C@H](c2ccccc2)c2ccccc2C1` as the molecule, how does the Potency read?
Its Potency is “inactive”.
